Experimental data published in PubChem BioAssay (NCI).
About 83,000 compounds went through this panel and 20% of them were active in at least one assay; those are over-represented in the sample as a whole.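 Each cell line was grown in a 96-well plate and treated with one concentration of compound for 48 hours. Values below 10 were considered active.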 Values without a mark were called inactive. Calls of active or inactive are those of the source.

Experiments:
Assay in all cases: NCI-60 one-dose screen, 48 h (100 = growth as untreated, 0 = no growth, -100 = all killed)
Details in all cases: 10 µM
SK-MEL-2 melanoma = tested on: SK-MEL-2 melanoma
EKVX NSCLC = tested on: EKVX NSCLC
SN12C renal = tested on: SN12C renal
UO-31 renal = tested on: UO-31 renal
TK-10 renal = tested on: TK-10 renal
ACHN renal = tested on: ACHN renal
CAKI-1 renal = tested on: CAKI-1 renal
A498 renal = tested on: A498 renal
CCRF-CEM leukemia = tested on: CCRF-CEM leukemia
MOLT-4 leukemia = tested on: MOLT-4 leukemia
SR leukemia = tested on: SR leukemia
RPMI-8226 leukemia = tested on: RPMI-8226 leukemia
OVCAR-8 ovarian = tested on: OVCAR-8 ovarian
OVCAR-5 ovarian = tested on: OVCAR-5 ovarian
OVCAR-4 ovarian = tested on: OVCAR-4 ovarian
SK-OV-3 ovarian = tested on: SK-OV-3 ovarian
IGROV1 ovarian = tested on: IGROV1 ovarian
OVCAR-3 ovarian = tested on: OVCAR-3 ovarian
HS 578T breast = tested on: HS 578T breast
NCI/ADR-RES ovarian = tested on: NCI/ADR-RES ovarian

Structure (SMILES)	growth (SK-MEL-2 melanoma) [%]	growth (EKVX NSCLC) [%]	growth (SN12C renal) [%]	growth (UO-31 renal) [%]	growth (TK-10 renal) [%]	growth (ACHN renal) [%]	growth (CAKI-1 renal) [%]	growth (A498 renal) [%]	growth (CCRF-CEM leukemia) [%]	growth (MOLT-4 leukemia) [%]	growth (SR leukemia) [%]	growth (RPMI-8226 leukemia) [%]	growth (OVCAR-8 ovarian) [%]	growth (OVCAR-5 ovarian) [%]	growth (OVCAR-4 ovarian) [%]	growth (SK-OV-3 ovarian) [%]	growth (IGROV1 ovarian) [%]	growth (OVCAR-3 ovarian) [%]	growth (HS 578T breast) [%]	growth (NCI/ADR-RES ovarian)
CCCN1CN2C(=O)N3CN(CCC)CN4C(=S)N(C1)C2C34 (stereo not given)	102	95.2	100	94.6	93.2	94.4	90.4	108	94.9	103	79.3	105	108	95.2	103	86.1	99.3	103	113	103%
O=C(CSc1nnc(-c2cccnc2SCc2ccccc2)o1)Nc1nc(Cl)cc(Cl)n1	102	103	103	67.7	109	103	95.8	112	101	95.7	101	100	102	106	106	110	105	106	97.4	101%
CCOC(=O)C1=CSC2=NC3=C(CCC/C3=C\c3cc(OC)c(OC)c(OC)c3)C(c3cc(OC)c(OC)c(OC)c3)N12 (stereo not given)	106	95.1	54.4	69.9	84.7	45.9	66.3	78.4	16.8	52.7	31.2	22.4	13.5	75.7	72.3	102	89.7	57.1	46.8	3.63% (active)
O=C1/C=C/[C@@H](O)[C@@H]2C[C@@H](O)C[C@H]2/C=C/CCC[C@@H](C(F)(F)F)O1	86.3	90.4	90.3	47.6	73.7	98.3	98.4	84.8	92.2	84.7	102	97.7	83.2	107	75.3	96	105	69.8	74.2	92.5%
CC(=O)OC1C=CC(OC(C)=O)O1 (stereo not given)	88.9	99.3	89.8	59.4	102	97.9	89	81.3	76.6	90	101	92.4	94.2	101	97.5	91.8	89.8	102	87.4	99.2%
CNS(=O)(=O)Oc1ccc(-c2sc3cc(OS(=O)(=O)NC)ccc3c2C(=O)c2ccc(OCCN3CCCCC3)cc2)cc1	83.7	79.6	79.5	50.9	99.5	96.8	59.3	76.2	46.5	23.2	27	35.9	86.6	88.3	69.8	76.1	85.6	83.6	58.9	71.4%
NS(=O)(=O)Oc1ccc(-c2ccc3sccc3c2)cc1	105	13.3	94.3	82.1	94	94.1	83.6	99.8	108	97.4	115	107	102	88.8	97.3	108	101	106	44.6	95.3%
COc1ccc2cc(-c3nc4ccccc4s3)c(Cl)nc2c1OC	95.8	100	99.9	64	118	96.6	94.5	93.1	104	92.7	87.6	101	103	105	94.6	93.4	103	91.5	89.9	99.8%
